The text below walks through data of PubChem BioAssay (Tox21).

The nature of assay [1]: qHTS assay to test for compound auto fluorescence at 535 nm (green) in HEK293 cells (AID 720680). A general note: qHTS replaces the single test concentration by a dilution series.
A short description of assay [2]: qHTS assay to test for compound auto fluorescence at 460 nm (blue) in HEK293 cell free culture (AID 720681). A digest of the protocol:
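Blue fluorescence (Ex 405/Em 460 nm, triamterene-equivalent) was read immediately after pin transfer of compound or DMSO into medium (DMEM, 10% FBS) without cells.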

Assay [3] is described as follows: qHTS assay to test for compound auto fluorescence at 535 nm (green) in HEK293 cell free culture (AID 720682). An outline of the steps:
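Compounds were pin-transferred into cell-free DMEM with 10% FBS, and green fluorescence was read at excitation 485 nm and emission 535 nm. Intensities were expressed as fluorescein-equivalent values.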

Assay [4] is described as follows: qHTS assay to test for compound auto fluorescence at 590 nm (red) in HEK293 cell free culture (AID 720683). An outline of the steps: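 Red-channel autofluorescence of compounds in culture medium (DMEM, 10% FBS), no cells, measured at 540/590 nm. Rose Bengal sodium is the reference fluorophore for equivalence.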
A short description of assay [5]: qHTS assay to test for compound auto fluorescence at 590 nm (red) in HepG2 cell free culture (AID 720684). A digest of the protocol: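 Plate contents were MEM with 10% FBS plus test compound or DMSO, no cells. Fluorescence was recorded with 540 nm excitation and 590 nm emission.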
Assay [6] is described as follows: qHTS assay to test for compound auto fluorescence at 460 nm (blue) in HepG2 cell free culture (AID 720685). A digest of the protocol:
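Compound (23 nL) or DMSO pinned into cell-free MEM with 10% FBS; blue fluorescence read at 405/460 nm excitation/emission, expressed as auto-fluorescence equivalency to triamterene.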

Assay [7] can be described thus: qHTS assay to test for compound auto fluorescence at 535 nm (green) in HepG2 cell free culture (AID 720686).
Assay [8] in a line: qHTS assay to test for compound auto fluorescence at 460 nm (blue) in HepG2 cells (AID 720687). A digest of the protocol: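 Blue-channel autofluorescence (Ex/Em 405/460 nm, triamterene-equivalent) was measured after 1 hr compound exposure at 37 C, 5% CO2. Cells were HepG2, plated overnight at 37 C in MEM plus 10% FBS.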
Assay [9] deals with Glucocorticoid receptor (Homo sapiens) (UniProt P04150). Briefly: qHTS assay to identify small molecule agonists of the glucocorticoid receptor (GR) signaling pathway (AID 720691; active = well fitted activation curve with a large enough effect in the signal ratio in the repeat runs, not every such curve was filed as active; the % refers to the signal ratio). An outline of the steps: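 qHTS in GR-bla HeLa cells: 4 h settling at 37 C/5% CO2, 18 h compound incubation at 37 C, 2 h LiveBLAzer B/G FRET substrate at room temperature, fluorescence intensity measured.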

Assay [10] shares this target. Briefly: qHTS assay to identify small molecule antagonists of the glucocorticoid receptor (GR) signaling pathway (AID 720692; active = well fitted inhibition curve with a large enough effect in the signal ratio in the repeat runs, not every such curve was filed as active; the % refers to the signal ratio; note: potency is the fitted concentration of half-maximal effect). A digest of the protocol: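 Inhibition of glucocorticoid signalling is measured in HeLa cells with a GRE-controlled beta-lactamase reporter; cells are co-treated with compound and 5 nM dexamethasone (final) for 18 h before FRET substrate readout.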

Several values for one entry are separate records, joined by “and”; a condition that tells them apart may be missing. Identical values can stand only once. Inconclusive results are not listed. Activity calls are given as the source filed them. Unless noted, calls come from the whole dose curve; as a rule, active = well fitted curve in the direction sought with a large enough effect in the repeat runs; inconclusive = weak or mixed curves; inactive = flat fitted curve, though single readings scatter.

Glucocorticoid receptor (Homo sapiens), sequence (P04150 whole entry, looked up): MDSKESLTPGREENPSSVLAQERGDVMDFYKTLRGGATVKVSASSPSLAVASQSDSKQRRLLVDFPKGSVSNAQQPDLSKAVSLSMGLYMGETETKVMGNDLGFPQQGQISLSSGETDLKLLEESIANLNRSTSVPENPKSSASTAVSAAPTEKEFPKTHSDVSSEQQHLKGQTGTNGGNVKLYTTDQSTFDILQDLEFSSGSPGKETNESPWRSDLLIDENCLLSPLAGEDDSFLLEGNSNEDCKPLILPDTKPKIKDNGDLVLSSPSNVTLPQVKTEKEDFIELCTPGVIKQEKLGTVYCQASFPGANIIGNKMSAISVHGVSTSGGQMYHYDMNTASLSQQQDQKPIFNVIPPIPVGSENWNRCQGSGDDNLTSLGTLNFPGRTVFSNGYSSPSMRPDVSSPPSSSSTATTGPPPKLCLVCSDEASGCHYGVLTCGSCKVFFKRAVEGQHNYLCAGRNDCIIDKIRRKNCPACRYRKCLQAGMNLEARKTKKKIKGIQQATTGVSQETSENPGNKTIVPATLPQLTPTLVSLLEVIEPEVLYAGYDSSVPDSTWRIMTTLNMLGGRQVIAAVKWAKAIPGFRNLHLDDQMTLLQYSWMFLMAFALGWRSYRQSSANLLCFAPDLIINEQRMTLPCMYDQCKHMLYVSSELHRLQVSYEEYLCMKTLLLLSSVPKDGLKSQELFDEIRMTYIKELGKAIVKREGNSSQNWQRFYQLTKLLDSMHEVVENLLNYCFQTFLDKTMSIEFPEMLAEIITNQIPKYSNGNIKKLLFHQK

`Clc1cnc(Oc2ccc(Oc3ncc(Cl)cc3Cl)cc2)c(Cl)c1`: the call in assay [1], in assay [2], in [3], in assay [4], in assay [5] and in [6] was inactive. In addition, the compound was called inactive in assay [7], in assay [8] and in assay [9]. The Potency result in assay [10] was “inactive”.
Take `C=CC(=O)OCCCCCC(C)C`: the compound was classed as inactive in assay [1], in assay [2], in [3], in assay [4], in assay [5] and in assay [6]. For the same compound, the compound was classed as inactive in assay [7] and in assay [8].
`OCC(O)CCl` (stereo unspecified): the result in [1], in assay [2], in assay [3], in [4], in assay [5] and in assay [6] was inactive. Also, the outcome in [7], in assay [8] and in assay [9] was inactive. The Potency result in assay [10] was “inactive”.
As to `Nc1nc(N)nc(NC2CC2)n1`, the outcome in [1], in assay [2], in [3], in assay [4], in [5] and in assay [6] was inactive. The call in [7], in [8] and in assay [9] was inactive. The Potency entry in assay [10] is “inactive”.
For `Sc1ccccc1`, the compound was classed as inactive in [1], in [2], in [3], in assay [4], in assay [5] and in assay [6]. Further, the call in assay [7], in assay [8] and in [9] was inactive. For the same compound, the Potency result in assay [10] was “inactive”.
With `Cl[C@H]1OCCO[C@@H]1Cl`, the outcome in assay [1], in assay [2], in [3], in assay [4], in [5] and in assay [6] was inactive. Further, the outcome in assay [7], in assay [8] and in assay [9] was inactive.
On to `COP(=S)(OC)Oc1ccc(SC)c(C)c1`, for which the outcome in assay [1], in assay [2], in assay [3], in assay [4], in assay [5] and in assay [6] was inactive. The result in assay [7], in [8] and in assay [9] was inactive. In addition, the Potency result in assay [10] was “inactive”.
Turning to `OCCCCO`, the result in assay [1], in [2], in [3], in assay [4], in assay [5] and in [6] was inactive. The call in assay [7], in [8] and in assay [9] was inactive. In addition, in assay [10], the Potency entry is “inactive”.
With `CC(C)(C)C(=O)CCl`, the compound was classed as inactive in assay [1], in [2], in [3], in assay [4], in [5] and in assay [6]. The compound was classed as inactive in assay [7], in assay [8] and in [9]. Also, the Potency entry in assay [10] is “inactive”.
Consider `CNc1cnn(-c2cccc(C(F)(F)F)c2)c(=O)c1Cl`, for which the call in [1], in [2], in assay [3], in assay [4], in assay [5] and in assay [6] was inactive. The compound was classed as inactive in assay [7], in [8] and in assay [9]. The Potency entry in assay [10] was “inactive”.
Turning to `FC(F)(F)c1ccc(Cl)cc1`, the compound was called inactive in assay [1], in assay [2], in assay [3], in [4], in [5] and in [6]. For the same compound, the call in [7], in assay [8] and in assay [9] was inactive. Also, the Potency result in [10] is “inactive”.
As for `O=C(O)COc1ccccc1`, the call in assay [1], in [2], in [3], in assay [4], in assay [5] and in [6] was inactive. The result in [7], in assay [8] and in [9] was inactive. The Potency entry in [10] is “inactive”.
For `O=[N+]([O-])c1ccc(Cl)cc1`, the compound was classed as inactive in [1], in [2], in assay [3], in [4], in assay [5] and in assay [6]. In addition, the call in assay [7], in [8] and in assay [9] was inactive. Further, in assay [10], the Potency entry was “inactive”.
In the case of `CC(C)CCCCCCOC(=O)c1ccccc1C(=O)OCCCCCCC(C)C`, the compound was classed as inactive in assay [1], in [2], in assay [3], in assay [4], in assay [5] and in assay [6]. Further, the result in assay [7], in [8] and in [9] was inactive. Moreover, the Potency result in assay [10] is “inactive”.
As to `Cc1cc(O)ccc1Cl`, the outcome in assay [1], in [2], in assay [3], in assay [4], in assay [5] and in [6] was inactive. Further, the outcome in assay [7], in [8] and in assay [9] was inactive. The Potency result in [10] is “inactive”.
Take `C[C@]12CC[C@H](O)CC1=CC[C@@H]1[C@@H]2CC[C@]2(C)C(=O)CC[C@@H]12`: the call in [1], in [2], in assay [3], in [4], in [5] and in assay [6] was inactive. Also, the compound was classed as inactive in [7] and in [8]. Moreover, in [10], the Potency is 43.7 µM (active) and 43.6 µM (active).
For the compound `O=C(O)C1C(C(=O)O)C2(Cl)C(Cl)=C(Cl)C1(Cl)C2(Cl)Cl` (stereo unspecified), the outcome in [1], in [2], in assay [3], in [4], in [5] and in assay [6] was inactive. Further, the compound was called inactive in [7], in assay [8] and in assay [9]. The Potency result in [10] is “inactive”.
In the case of `CNC(=O)O/N=C/C(C)(C)S(C)=O` (stereo unspecified), the outcome in assay [1], in [2], in [3], in assay [4], in assay [5] and in assay [6] was inactive. Moreover, the compound was called inactive in [7], in assay [8] and in assay [9]. Moreover, the Potency entry in [10] is “inactive”.
For `CCCCC(CC)C(=O)Cl` (stereo unspecified), the compound was classed as inactive in assay [1], in assay [2], in assay [3], in [4], in [5] and in assay [6]. In addition, the compound was classed as inactive in [7], in assay [8] and in assay [9]. Also, in [10], the Potency result is “inactive”.
With `O=C(O)c1cc(Oc2ccc(C(F)(F)F)cc2Cl)ccc1[N+](=O)[O-]`, the compound was called inactive in [1], in assay [2], in assay [3], in assay [4], in assay [5] and in assay [6]. For the same compound, the compound was called inactive in assay [7], in assay [8] and in [9]. Also, the Potency entry in [10] is “inactive”.
`Nc1ncc([N+](=O)[O-])s1`: the result in [1], in [2], in assay [3], in assay [4], in assay [5] and in assay [6] was inactive. For the same compound, the result in assay [7], in assay [8] and in assay [9] was inactive. Besides, in [10], the Potency result was “inactive”.
As to `ClC(Cl)c1ccccc1`, the compound was called inactive in assay [1], in assay [2], in assay [3], in assay [4], in [5] and in assay [6]. Also, the call in [7], in assay [8] and in assay [9] was inactive. In addition, the Potency result in assay [10] was “inactive”.
